Laboratory results published in the OligoGym collection.

biological target: ZNF250; assay: pooled miR-30 sensor sort-seq; sequence = guide strand; details: shRNA
Further: reference of the scale not given here.

| Sequence | sensor-assay potency score (higher = more potent) |
| --- | --- |
| TTTTGTGACACTGAATCGCCAA | 0.484 |
| TTTGTGACACTGAATCGCCAAA | -1.66 |
| TTATTTTCTTGATCAATCCTCC | 0.32 |
| TACACTGCACACATAGGGCTTC | -0.55 |

biological target: ZNF259; assay: as above; details: shRNA

| Sequence | sensor-assay potency score (higher = more potent) |
| --- | --- |
| TAACACAATAGGCTCACACTTG | -0.434 |
| TTGTACTAGCTTCATGTTGGTC | -0.732 |
| TTTTCCACAAAACTGTTCCCTG | -0.697 |
| TTCGATGATCTGGTCCATCTTC | -0.231 |
| TCAGTCTTCACCACTTCTCTGT | 0.0434 |
| TTGTAGTGTGTGATCACCAGGG | 0.392 |
| TTCATTTCTGAGATCTTCCTCT | 0.123 |
| TTCAGTTTGACAATGAACTCAT | 0.875 |
| TTGCAGTAACAGTTCATGCATA | -0.757 |
| TAAACTCCTGTAGTCTCTCCGT | -0.469 |
| TCACACTTGCATCACAAGCTGT | -0.681 |
| TTCTGAGATCTTCCTCTTCTGG | -1.55 |

biological target: ZNF263; assay: as above; details: shRNA

| Sequence | sensor-assay potency score (higher = more potent) |
| --- | --- |
| TAAGGTAAACTGGACAGTCAGG | -0.825 |
| TACACAGTCTTTCAGCTGCATG | -1.42 |
| TTTCAGTGCAGTCCACACCCAT | -0.797 |
| TTCAGTGCAGTCCACACCCATA | -1.37 |
| TTATCAGACACCTACTTCCTCT | -0.271 |
| TGAAGCTCGGTGACTCTCGTGC | 0.166 |
| TTTGGCTGCAGTTCCTTCGGTC | 0.0507 |
| TTATAGGGTCTCTCTCCCGTAT | -0.848 |
| TTGAAGCTCGGTGACTCTCGTG | -0.044 |
| TTTTATGCCAATCCTCTGCTGC | 0.0855 |

biological target: ZNF300; assay: as above; details: shRNA

| Sequence | sensor-assay potency score (higher = more potent) |
| --- | --- |
| TGAGTTGTGACTTCTTAGCAAA | -1.22 |
| TTCCACATTCAGAACAATCATA | -0.99 |
| TAAAACAAGGTCTGACTTCTGA | -0.123 |
| ATGAGTTCTGTCTTCCTGCTGA | 0.161 |
| TTCTGTATGCTTAACTTGCTGT | -0.0649 |
| TTTTTTTCTTGAATTGCTCTTA | 0.496 |
| TAGTCTTAACATCTAATGCTTC | -0.419 |
| TTAGTCTTAACATCTAATGCTT | -0.171 |
| TTGCTCTTATAACAACTCGGTA | -1.42 |
| TTACTGAATCTGATCAACCTAT | -0.267 |

biological target: ZNF322A; assay: as above; details: shRNA

| Sequence | sensor-assay potency score (higher = more potent) |
| --- | --- |
| TATGAGTCAACTAACTATGAGA | -0.783 |
| TAAGACAGGAGCTTCTACCAAA | -0.88 |
| TTCACCAATGTGTACTGTCTGA | -0.693 |
| TTTTTCACCAATGTGTACTGTC | 0.583 |
